We go through five compounds from PubChem BioAssay.

Calls of active or inactive are those of the source.

The test system of assay [1] is PRMT1 (protein arginine N-methyltransferase 1). Kind of assay: small molecules binding arginine methyltransferase PRMT1 – biochemical, small-molecule microarray, 635 nm fluorescence, primary screen (AID 1088).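 Further: binding of Prmt1 protein to compounds spotted on small-molecule microarray slides.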 To be noted: higher = more signal.
Assay [2] in a line: growth effects on S. cerevisiae YJM789 – YJM789 clinical isolate, OD600, 24 h, basal, primary screen (AID 1089).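 Further: growth of clinical yeast isolate S. cerevisiae YJM 789 seeded 1000 cells per well; test concentration not given here.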 To be noted: higher = more signal, called active from +8 up or from −8 down.
The nature of assay [3]: S. pombe growth modifiers, basal conditions – strain 972, OD600, 24 h, no modulator, primary screen (AID 1090).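 Further: basal condition with compound alone and no growth modifier present; test concentration not given here.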 To be noted: S. pombe 972 growth, higher = more signal, called active from +8 up or from −8 down.
A short description of assay [4]: budding yeast growth modifiers under rapamycin – strain BY4716, OD600, 96 h, primary screen (AID 1091). Further: test concentration not given here. Conditions: S. cerevisiae BY4716 + rapamycin, higher = more signal, called active from +8 up or from −8 down.
Assay [5] concerns the target Torsin-1A-interacting protein 2 (Homo sapiens) (UniProt Q8NFQ8). Kind of assay: small molecules binding lysate-expressed LULL1 – cell lysate, human LULL1 lysate, 635/667 nm fluorescence, primary screen (AID 1092).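 Further: probe is lysate of COS7 cells overexpressing human LULL1; score merges per-feature 667 nm fluorescence with signal-to-noise.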 To be noted: small-molecule microarray, hLULL1 lysate binding, 635 nm fluorescence; higher = more signal.
The nature of assay [6]: optical density change of DRC41 E. coli – strain DRC41, OD650, 24 h, E. coli filamentation project, primary screen (AID 1093).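 Further: MC1000 strain lacking acrAB efflux and sulA so SOS filamentation is blocked; test concentration not given here.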 To be noted: E. coli DRC41 growth, higher = more signal, called active from +8 up or from −8 down.
Assay [7] is described as follows: probe aLefty2 binding to arrayed compounds – biochemical, biotinylated probe, 635/667 nm fluorescence, primary screen (AID 1094).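 Further: score merges spot fluorescence near 667 nm with spot signal-to-noise ratio.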 Conditions: small-molecule microarray, higher = more signal.
The subject of assay [8] is Noggin (protein binding on small-molecule microarray). In words: small molecules binding Noggin protein – biochemical, 635/667 nm fluorescence, primary screen (AID 1095).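 Further: score merges 667 nm feature fluorescence with signal to noise over triplicate slides.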 Conditions: 635 nm fluorescence, higher = more signal.
For assay [9], the target named is Neurogenic locus notch homolog protein 3 (Homo sapiens) (UniProt Q9UM47). Kind of assay: small molecules binding NOTCH3 protein – biochemical, 635/667 nm fluorescence, primary screen (AID 1096). To be noted: small-molecule microarray, 635 nm fluorescence, higher = more signal.
Assay [10] is described as follows: probe aEGFR binding to arrayed compounds – biochemical, biotinylated probe, 635/667 nm fluorescence, primary screen (AID 1097).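 Further: probe is a biotinylated anti-EGFR antibody binding compounds printed on slides; score combines fluorescence near 667 nm and signal to noise of each spot.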 Conditions: small-molecule microarray, higher = more signal.
Assay [11] relates to Plasmodium falciparum Sir2 (PF13_0152, Sir2A). In words: Plasmodium falciparum Sir2A binding compounds – biochemical, small-molecule microarray, 635 nm fluorescence, primary screen (AID 1098).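 Further: score merges spot fluorescence intensity with its signal-to-noise ratio.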 Conditions: fluorescence 635 nm, higher = more signal.
Assay [12] is described as follows: probe aDKK1 binding to arrayed compounds – biochemical, biotinylated probe, 635/667 nm fluorescence, primary screen (AID 1099).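 Further: score merges 667nm spot fluorescence with signal to noise across triplicate slides; reference of the scale not given here.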 To be noted: small-molecule microarray, higher = more signal.
A short description of assay [13]: probe aCHRDL2 binding to arrayed compounds – biochemical, biotinylated probe, 635/667 nm fluorescence, primary screen (AID 1100). To be noted: small-molecule microarray, higher = more signal.
Assay [14] in a line: change in splice reporter luminescence, either direction, cell-based, HEK293, spliceosome inhibition project, primary screen (AID 1101).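 Further: HEK293 cells carrying a splicing-competent luciferase reporter gene; test concentration not given here.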 To be noted: HEK293 splicing luciferase reporter, 24 h, higher = more signal, called active from +8 up or from −8 down. (In general: In a reporter assay the amount or activity of a reporter protein is the signal.)
For assay [15], the target named is Fibroblast growth factor 10 (Homo sapiens) (UniProt O15520). In words: compounds binding fibroblast growth factor 10 – biochemical, small-molecule microarray, 635 nm fluorescence, primary screen (AID 1102). To be noted: FGF10 binding, fluorescence 635 nm, higher = more signal.
Assay [16] relates to glycogen synthase kinase-3 (GSK3A per assay name; protocol says GSK3B). In words: compounds binding glycogen synthase kinase-3 – biochemical, small-molecule microarray, 635 nm fluorescence, GSK3A, primary screen (AID 1103). Further: the record names both GSK3A and GSK3B. To be noted: fluorescence 635 nm, higher = more signal.
The target in assay [17] is Epidermal growth factor receptor (Homo sapiens) (UniProt P00533). In words: compounds binding epidermal growth factor receptor – biochemical, small-molecule microarray, 635 nm fluorescence, primary screen (AID 1104).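 Further: score merges 667 nm emission intensity with spot signal to noise over triplicate slides.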 To be noted: EGFR binding, higher = more signal.
In assay [18] the target is Follistatin-related protein 3 (Homo sapiens) (UniProt O95633). In words: compounds binding follistatin-related protein 3 – biochemical, small-molecule microarray, 635 nm fluorescence, primary screen (AID 1105).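 Further: score merges emission near 667 nm and signal to noise per printed spot across three slides.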 To be noted: FSTL3 binding, higher = more signal.
Assay [19] addresses Dickkopf-related protein 1 (Homo sapiens) (UniProt O94907). In words: small molecules binding DKK1 protein – biochemical, small-molecule microarray, 635 nm fluorescence scan, primary screen (AID 1106).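 Further: score merges emission near 667 nm with signal to noise over three replicate slides.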 To be noted: higher = more signal.
In assay [20] the test system is Inhibin beta A chain (activin A). In words: small molecules binding activin A – biochemical, small-molecule microarray, 635 nm fluorescence scan, primary screen (AID 1107).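 Further: mouse activin A protein probed at 4.33 µg/mL on printed slides; score merges bound-protein fluorescence near 667 nm with spot signal-to-noise.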 To be noted: INHBA, higher = more signal.

Epidermal growth factor receptor (Homo sapiens), sequence (P00533 whole entry, looked up): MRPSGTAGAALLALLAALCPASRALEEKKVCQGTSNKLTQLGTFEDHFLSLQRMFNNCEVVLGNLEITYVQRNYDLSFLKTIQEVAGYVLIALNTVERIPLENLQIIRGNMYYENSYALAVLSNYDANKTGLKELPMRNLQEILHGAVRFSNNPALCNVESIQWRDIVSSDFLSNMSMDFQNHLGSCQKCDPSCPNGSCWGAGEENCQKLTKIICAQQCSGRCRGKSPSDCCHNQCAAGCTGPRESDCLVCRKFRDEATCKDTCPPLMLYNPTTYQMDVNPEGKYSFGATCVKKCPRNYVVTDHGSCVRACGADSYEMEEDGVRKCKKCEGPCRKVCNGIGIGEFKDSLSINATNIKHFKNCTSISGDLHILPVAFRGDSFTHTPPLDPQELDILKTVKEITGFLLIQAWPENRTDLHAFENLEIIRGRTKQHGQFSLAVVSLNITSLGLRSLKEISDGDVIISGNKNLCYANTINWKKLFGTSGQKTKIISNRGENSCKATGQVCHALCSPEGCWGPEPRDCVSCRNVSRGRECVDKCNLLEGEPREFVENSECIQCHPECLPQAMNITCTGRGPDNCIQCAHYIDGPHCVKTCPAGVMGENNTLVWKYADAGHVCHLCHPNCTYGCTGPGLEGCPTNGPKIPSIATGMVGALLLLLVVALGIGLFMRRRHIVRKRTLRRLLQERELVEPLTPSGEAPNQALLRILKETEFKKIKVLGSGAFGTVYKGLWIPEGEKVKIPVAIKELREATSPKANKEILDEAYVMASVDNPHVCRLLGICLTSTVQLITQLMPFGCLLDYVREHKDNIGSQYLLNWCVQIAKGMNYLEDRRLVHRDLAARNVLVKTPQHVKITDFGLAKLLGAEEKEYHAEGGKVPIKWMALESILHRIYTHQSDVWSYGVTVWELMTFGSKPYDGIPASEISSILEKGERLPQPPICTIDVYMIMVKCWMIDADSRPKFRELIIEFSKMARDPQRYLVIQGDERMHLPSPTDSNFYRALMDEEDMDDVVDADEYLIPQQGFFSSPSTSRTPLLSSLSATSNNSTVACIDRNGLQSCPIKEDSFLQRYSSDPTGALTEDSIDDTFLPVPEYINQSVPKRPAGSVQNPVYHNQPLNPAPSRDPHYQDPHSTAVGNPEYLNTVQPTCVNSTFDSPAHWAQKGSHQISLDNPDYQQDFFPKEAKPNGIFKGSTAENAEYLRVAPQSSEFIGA
Fibroblast growth factor 10 (Homo sapiens), sequence (O15520 whole entry, looked up): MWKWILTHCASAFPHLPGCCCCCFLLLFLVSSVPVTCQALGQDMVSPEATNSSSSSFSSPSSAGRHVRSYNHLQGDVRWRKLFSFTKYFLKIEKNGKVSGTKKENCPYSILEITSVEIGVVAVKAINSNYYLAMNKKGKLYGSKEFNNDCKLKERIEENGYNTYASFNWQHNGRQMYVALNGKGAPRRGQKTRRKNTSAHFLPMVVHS
Dickkopf-related protein 1 (Homo sapiens), sequence (O94907 whole entry, looked up): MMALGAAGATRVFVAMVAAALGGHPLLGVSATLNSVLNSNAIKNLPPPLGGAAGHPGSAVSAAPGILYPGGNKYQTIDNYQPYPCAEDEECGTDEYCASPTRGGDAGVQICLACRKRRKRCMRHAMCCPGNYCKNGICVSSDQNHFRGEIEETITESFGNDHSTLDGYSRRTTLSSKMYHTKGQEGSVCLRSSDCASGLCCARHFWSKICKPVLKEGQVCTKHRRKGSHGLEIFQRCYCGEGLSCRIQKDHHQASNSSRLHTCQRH
Follistatin-related protein 3 (Homo sapiens), sequence (O95633 whole entry, looked up): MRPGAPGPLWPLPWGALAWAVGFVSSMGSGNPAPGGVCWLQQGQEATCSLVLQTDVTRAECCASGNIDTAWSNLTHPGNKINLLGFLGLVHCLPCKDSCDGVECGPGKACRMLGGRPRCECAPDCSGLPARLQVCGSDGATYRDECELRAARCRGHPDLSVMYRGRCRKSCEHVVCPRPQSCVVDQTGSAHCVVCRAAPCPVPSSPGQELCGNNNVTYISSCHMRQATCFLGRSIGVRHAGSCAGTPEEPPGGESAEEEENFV
Neurogenic locus notch homolog protein 3 (Homo sapiens), sequence (Q9UM47 whole entry, looked up): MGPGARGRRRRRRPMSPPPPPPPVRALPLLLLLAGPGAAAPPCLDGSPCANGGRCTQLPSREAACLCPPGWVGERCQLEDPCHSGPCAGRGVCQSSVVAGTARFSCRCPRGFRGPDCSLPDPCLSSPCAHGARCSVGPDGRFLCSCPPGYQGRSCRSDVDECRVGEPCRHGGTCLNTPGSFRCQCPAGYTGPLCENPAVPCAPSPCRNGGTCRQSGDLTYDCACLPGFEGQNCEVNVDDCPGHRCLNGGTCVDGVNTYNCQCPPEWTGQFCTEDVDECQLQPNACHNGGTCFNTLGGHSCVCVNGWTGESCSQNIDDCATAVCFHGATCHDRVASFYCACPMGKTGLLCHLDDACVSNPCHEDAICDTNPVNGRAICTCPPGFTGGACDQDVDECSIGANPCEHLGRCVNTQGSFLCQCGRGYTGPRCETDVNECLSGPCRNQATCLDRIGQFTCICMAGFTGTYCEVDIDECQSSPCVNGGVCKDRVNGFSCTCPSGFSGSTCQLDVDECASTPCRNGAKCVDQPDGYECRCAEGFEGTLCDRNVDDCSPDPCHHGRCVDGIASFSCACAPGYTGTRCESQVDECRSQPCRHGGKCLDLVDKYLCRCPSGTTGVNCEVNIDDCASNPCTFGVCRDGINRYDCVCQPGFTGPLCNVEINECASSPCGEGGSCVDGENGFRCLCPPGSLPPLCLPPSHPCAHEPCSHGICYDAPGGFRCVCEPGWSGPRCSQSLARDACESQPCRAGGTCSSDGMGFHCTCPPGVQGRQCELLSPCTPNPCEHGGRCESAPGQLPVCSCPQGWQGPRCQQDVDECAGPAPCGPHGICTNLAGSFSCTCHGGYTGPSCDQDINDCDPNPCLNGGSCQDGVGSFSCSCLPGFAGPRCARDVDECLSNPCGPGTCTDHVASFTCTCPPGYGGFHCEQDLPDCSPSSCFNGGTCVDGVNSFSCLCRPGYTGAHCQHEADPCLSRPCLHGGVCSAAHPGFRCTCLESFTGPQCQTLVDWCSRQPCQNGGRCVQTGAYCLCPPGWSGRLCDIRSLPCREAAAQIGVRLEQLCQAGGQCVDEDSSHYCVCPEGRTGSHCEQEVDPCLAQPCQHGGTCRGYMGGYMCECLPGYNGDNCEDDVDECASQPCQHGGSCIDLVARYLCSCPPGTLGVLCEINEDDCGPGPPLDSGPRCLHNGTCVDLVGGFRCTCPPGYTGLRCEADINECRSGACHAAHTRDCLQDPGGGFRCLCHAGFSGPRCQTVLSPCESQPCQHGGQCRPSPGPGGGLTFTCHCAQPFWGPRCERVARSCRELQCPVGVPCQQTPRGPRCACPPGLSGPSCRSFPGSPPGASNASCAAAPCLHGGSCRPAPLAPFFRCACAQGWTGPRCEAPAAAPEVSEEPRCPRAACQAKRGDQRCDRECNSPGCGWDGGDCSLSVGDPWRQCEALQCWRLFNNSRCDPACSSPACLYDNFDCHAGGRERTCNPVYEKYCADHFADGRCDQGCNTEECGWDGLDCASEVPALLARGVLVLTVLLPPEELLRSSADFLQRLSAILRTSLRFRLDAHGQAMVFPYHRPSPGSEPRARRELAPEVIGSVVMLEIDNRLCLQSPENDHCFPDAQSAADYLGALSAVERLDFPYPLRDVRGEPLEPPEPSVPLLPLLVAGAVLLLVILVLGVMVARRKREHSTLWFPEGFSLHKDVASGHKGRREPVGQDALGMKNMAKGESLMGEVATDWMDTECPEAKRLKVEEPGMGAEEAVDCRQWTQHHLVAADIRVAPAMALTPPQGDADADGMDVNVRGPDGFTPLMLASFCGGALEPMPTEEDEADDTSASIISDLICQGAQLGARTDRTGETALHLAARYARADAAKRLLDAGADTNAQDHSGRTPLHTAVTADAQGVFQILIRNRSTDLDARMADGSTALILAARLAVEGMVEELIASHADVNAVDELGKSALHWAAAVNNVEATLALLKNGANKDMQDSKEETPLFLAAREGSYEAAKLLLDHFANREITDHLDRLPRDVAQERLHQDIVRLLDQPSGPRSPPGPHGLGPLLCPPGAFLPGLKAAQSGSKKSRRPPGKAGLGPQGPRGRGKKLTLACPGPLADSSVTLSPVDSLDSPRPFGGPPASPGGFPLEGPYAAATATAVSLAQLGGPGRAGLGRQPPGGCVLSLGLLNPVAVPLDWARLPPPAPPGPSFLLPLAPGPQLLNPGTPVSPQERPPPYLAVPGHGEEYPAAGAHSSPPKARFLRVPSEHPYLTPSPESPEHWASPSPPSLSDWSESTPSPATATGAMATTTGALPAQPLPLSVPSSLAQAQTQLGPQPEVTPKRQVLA
Torsin-1A-interacting protein 2 (Homo sapiens), sequence (Q8NFQ8 whole entry, looked up): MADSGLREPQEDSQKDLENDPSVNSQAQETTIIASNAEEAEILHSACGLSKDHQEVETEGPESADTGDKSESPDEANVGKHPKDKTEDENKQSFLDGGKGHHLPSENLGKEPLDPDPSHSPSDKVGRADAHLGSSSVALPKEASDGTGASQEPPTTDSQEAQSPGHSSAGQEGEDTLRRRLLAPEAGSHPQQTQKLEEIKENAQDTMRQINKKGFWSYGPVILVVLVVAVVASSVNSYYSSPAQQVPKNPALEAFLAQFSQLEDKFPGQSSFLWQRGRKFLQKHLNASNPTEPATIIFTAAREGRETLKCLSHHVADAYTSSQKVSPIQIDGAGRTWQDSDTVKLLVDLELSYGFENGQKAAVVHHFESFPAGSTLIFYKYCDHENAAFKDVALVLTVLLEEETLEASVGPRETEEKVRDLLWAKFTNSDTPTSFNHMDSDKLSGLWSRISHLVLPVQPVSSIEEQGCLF

For `CCCC[C@@H](O)C1=C(COC)C[C@H]2C(=O)N(Cc3ccccc3)C(=O)[C@H]2[C@H]1CO`, the composite z-score in assay [1] is 0.831; in assay [5], 0.113; in [7] it was -0.241; in assay [8] it was 1.18; in assay [9], 0.788; in assay [10], -0.113. The composite z-score in assay [11] is 0.516; in assay [12], -0.449; in assay [13] it was -0.815; in [15], 0.822; in assay [16], 0.464; in [17], 0.26. Further, the composite z-score was found to be 1 in assay [18], 0.972 in assay [19] and 0.44 in assay [20]. The z-score was 0.332 (inactive) in assay [2]; -0.677 (inactive) in [3]; 0.719 (inactive) in assay [4]; 0.649 (inactive) in assay [6]; 0.296 (inactive) in assay [14].

With `Cc1ccc(S[C@]2(C(=O)NCc3ccccc3)CC(=O)N(C3CCCCC3)[C@@H]2c2ccc(CO)cc2I)cc1`, the composite z-score in [1] is 1.15; in assay [5], 2.72; in [7] it was -0.0948; in assay [8], 0.147; in assay [9] it was 0.237; in assay [10], -0.139. Moreover, the composite z-score was 1.25 in assay [11]; -0.0018 in assay [12]; 0.379 in assay [13]; 0.861 in [15]; 0.1 in assay [16]; -0.104 in assay [17]. In addition, the values for the composite z-score in assay [18], in [19] and in [20] were 0.226, -0.358 and -0.0734, respectively. Further, the z-score was -0.727 (inactive) in assay [2]; -0.462 (inactive) in assay [3]; 0.861 (inactive) in assay [4]; -0.455 (inactive) in [6]; -1.49 (inactive) in [14].

On to `COc1ccc([Si](C)(C)[C@@H]2[C@@H](CC(=O)N3Cc4ccccc4C[C@H]3CO)O[C@]3(C(=O)N(Cc4ccc(N5C(=O)c6cccc7cccc5c67)cc4)c4ccccc43)[C@H]2C)cc1`, for which the composite z-score in assay [1] came out at 1.55; in assay [5], 1.74; in [7] it was 0.104; in assay [8], 1.14; in assay [9] it was 1.04; in assay [10] it was 0.0717. Also, the composite z-score in [11] was 0.68; in assay [12] it was -0.0502; in assay [13], -0.0445; in assay [15], 1.31; in [16], 1.27; in [17] it was 1.2. Further, the values for the composite z-score in assay [18], in assay [19] and in assay [20] were 1.24, 1.12 and 0.772, respectively. Besides, the z-score is -0.297 (inactive) in assay [2]; 0.389 (inactive) in [3]; 1.39 (inactive) in assay [4]; -0.465 (inactive) in [6]; 1.54 (inactive) in assay [14].

Regarding `[N-]=[N+]=NCc1ccccc1[C@H]1OC(c2ccc(OCCCO)cc2)=N[C@@]1(Cc1ccccc1N=[N+]=[N-])C(=O)NCC(O)CO` (stereo not given in full), the composite z-score worked out at 1.54 in [1]; 3.52 in [5]; 0.0511 in assay [7]; 0.0758 in assay [8]; 1.09 in [9]; 0.0201 in assay [10]. The composite z-score in [11] is 1.12; in assay [12], 0.33; in assay [13] it was 0.873; in [15], 0.903; in assay [16], 1.13; in assay [17], -0.186. Also, the figures for the composite z-score in [18], in assay [19] and in [20] were 0.681, -0.308 and 0.317, respectively. The z-score in assay [2] was -0.527 (inactive); in [3], -0.451 (inactive); in [4], 0.134 (inactive); in assay [6], -0.221 (inactive); in assay [14], 0.451 (inactive).

As to `CC(C)NC(=O)[C@@]1(C)c2ccccc2C(=O)N(Cc2ccc(OC(F)(F)F)cc2)[C@H]1c1ccc(CO)cc1`, the composite z-score in assay [1] was 0.911; in assay [5], 2.32; in assay [7], -0.221; in assay [8], -0.748; in assay [9] it was -0.284; in [10], -0.349. In addition, the composite z-score in [11] was 1.43; in assay [12], -0.0863; in [13] it was 0.77; in assay [15] it was -0.962; in [16] it was -0.85; in assay [17], -1.43. The values for the composite z-score in [18], in assay [19] and in [20] were -1.19, -1.25 and -1.03, respectively. Moreover, the z-score was 0.738 (inactive) in [2]; -0.784 (inactive) in assay [3]; -1.38 (inactive) in assay [4]; -1.55 (inactive) in assay [6]; -1.08 (inactive) in assay [14].
